# “And” between values parts separate entries of the source, which are not always exact repeats. Equal entries are not always repeated. Inconclusive results are not listed. The source holds several records for some structures; these can differ, active in one and inactive in another. The source made the active and inactive calls. How the source made its calls: active means hit-call score of the fitted dose curve at least 0.9, where 1 is the maximum; inconclusive means response in the unintended direction; inactive means score below 0.9.
# Tests used:
# [1] = ATG_XTT_Cytotoxicity: Cytotoxicity Assessment in the Attagene TRANS-FACTORIAL HepG2 Assay (AID 2283584);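 on AC50: XTT signal for cell number as viability in transfected HepG2 cells; cells exposed to compound for 24 h before reading; active means loss of viability signal versus DMSO baseline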
# Outline: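 Transfect HepG2 with GAL4-UAS reporter units, dose compound, incubate 24 h, then measure viable cell number by XTT. Fit concentration response against DMSO baseline.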
# [2] = target: Cellular tumor antigen p53 (Homo sapiens) (UniProt P04637); experiment: TOX21_p53_BLA_p2_ratio: Tox21 HCT-116 p53 Agonism Beta-lactamase Assay, Ratio, Phase 2 (AID 2283592)
# Cellular tumor antigen p53 (Homo sapiens), sequence (P04637 whole entry, looked up): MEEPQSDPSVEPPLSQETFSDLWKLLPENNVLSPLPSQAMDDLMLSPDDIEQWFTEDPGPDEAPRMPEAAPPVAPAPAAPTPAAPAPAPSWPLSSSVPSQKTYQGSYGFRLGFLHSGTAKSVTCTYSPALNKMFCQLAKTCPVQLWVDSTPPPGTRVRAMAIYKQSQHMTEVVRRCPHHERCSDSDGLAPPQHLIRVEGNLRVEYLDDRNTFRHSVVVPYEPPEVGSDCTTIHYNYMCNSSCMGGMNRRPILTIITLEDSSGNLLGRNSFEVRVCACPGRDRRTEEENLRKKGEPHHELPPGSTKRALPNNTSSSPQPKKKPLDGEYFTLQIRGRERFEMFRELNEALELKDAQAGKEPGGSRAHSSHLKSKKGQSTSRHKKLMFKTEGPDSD
# Outline: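 An inducible beta-lactamase reporter in HCT116 cells signals p53 pathway activation. After 16 h chemical exposure at 37C, cells load CCF4-AM substrate for 2 h at room temperature; activity is the cleaved/uncleaved emission ratio relative to DMSO.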
# [3] = TOX21_p53_BLA_p3_viability: Viability Assessment in the Tox21 HCT-116 p53 Agonism Beta-lactamase Assay, Phase 3 (AID 2283593);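 further: cells exposed to compound for 16 h before reading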
# Outline: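 HCT-116 cells (4000/well) rested 5 h at 37C, then got DMSO compounds by pin tool (217-fold dilution) for 16 h at 37C, 5% CO2. After the bla read, CellTiter-Glo was added and luminescence read at 30 min, room temperature.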
# [4] = TOX21_p53_BLA_p2_viability: Viability Assessment in the Tox21 HCT-116 p53 Agonism Beta-lactamase Assay, Phase 2 (AID 2283591);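 further: compound exposure lasted 16 h at 37 °C; actives lower the ATP signal meaning cytotoxicity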
# Outline: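 HCT-116 p53-bla cells (4000/well) rested 5 h at 37C, then received compounds in DMSO (217-fold dilution) for 16 h at 37C, 5% CO2. After the CCF4 read, CellTiter-Glo was added; ATP luminescence was read after 30 min at room temperature.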
smiles,measurement,setting,value
CN(C)CCOC(C)(c1ccccc1)c1ccccn1 (stereo unspecified),outcome,[1],inactive
same,outcome,[2],inactive
ON=C1CCCCC1,outcome,[1],inactive
same,outcome,[2],inactive
CC(=O)OCCCc1ccccc1,outcome,[1],inactive
same,outcome,[2],inactive
CCN(CC)C(=O)N(CC)CC,outcome,[1],inactive
same,outcome,[2],inactive
same,outcome,[3],inactive
O=CCc1ccccc1,outcome,[1],inactive
same,outcome,[4],inactive
same,outcome,[3],inactive
COc1cc(CCC(C)=O)ccc1O,outcome,[1],inactive
same,outcome,[2],inactive
same,outcome,[3],inactive
COCCc1ccc(OCC(O)CNC(C)C)cc1 (stereo unspecified),outcome,[1],inactive
same,outcome,[2],inactive
CCCCCCCCCCCCN1CCCCCC1=O,AC50,[1],29.9 µM (active)
same,outcome,[2],inactive
same,outcome,[3],inactive
Cc1ccc(OC(=O)c2ccccc2O)cc1,outcome,[1],inactive
same,outcome,[2],inactive
same,outcome,[3],inactive
CCOC(=O)C(C#N)=C(c1ccccc1)c1ccccc1,outcome,[1],inactive
same,outcome,[4],inactive
same,outcome,[3],inactive
Cc1c(C2(c3cc(Br)c(O)c(Br)c3C)OS(=O)(=O)c3ccccc32)cc(Br)c(O)c1Br,outcome,[1],inactive
same,outcome,[4],inactive
same,AC50,[3],37.1 µM (active)
C=CCCCCCCCCCC,outcome,[1],inactive
same,outcome,[4],inactive
same,outcome,[3],inactive
Cc1cc(=O)oc2cc(N(C)C)ccc12,outcome,[1],inactive
same,AC50,[2],51.5 µM (active)
same,outcome,[3],inactive
CCC(C)=O,outcome,[1],inactive
same,outcome,[4],inactive
same,outcome,[3],inactive
CC1=NN(c2ccc(S(=O)(=O)O)cc2)C(=O)C1,outcome,[1],inactive
same,outcome,[2],inactive
C[C@@H]1CCN(C(=O)[C@H](CCCN=C(N)N)NS(=O)(=O)c2cccc3c2NC[C@H](C)C3)[C@@H](C(=O)O)C1,outcome,[1],inactive
same,outcome,[2],inactive
Cc1c(Cl)cccc1[N+](=O)[O-],outcome,[1],inactive
same,outcome,[2],inactive
CCCC[O][Al]([O]CCCC)[O]CCCC,outcome,[1],inactive
same,outcome,[2],inactive
O=C1CCCC=CCCCCCCCCCC1,outcome,[1],inactive
same,outcome,[2],inactive
OC[C@H]1O[C@@H](Oc2ccc(O)cc2)[C@H](O)[C@@H](O)[C@@H]1O,outcome,[1],inactive
same,outcome,[2],inactive
CC(=O)NCCO,outcome,[1],inactive
same,outcome,[2],inactive
CCCCC1CCC(O)CC1 (stereo unspecified),outcome,[1],inactive
same,outcome,[2],inactive
CC(=O)C(C)O (stereo unspecified),outcome,[1],inactive
same,outcome,[2],inactive
same,outcome,[3],inactive
Nc1ccc(NCCO)c([N+](=O)[O-])c1,outcome,[1],inactive
same,outcome,[2],inactive
COC(=O)c1ccc(OC)cc1,outcome,[1],inactive
same,outcome,[4],inactive
same,outcome,[3],inactive
CS(C)=O,outcome,[1],inactive
same,outcome,[2],inactive
Cc1ccc(C)o1,outcome,[1],inactive
same,outcome,[4],inactive
same,outcome,[3],inactive
CN(C)C(=O)Nc1ccc(Oc2ccc(Cl)cc2)cc1,outcome,[1],inactive
same,outcome,[2],inactive
C=C[Si]1(C)O[Si](C)(C=C)O[Si](C)(C=C)O[Si](C)(C=C)O1 (stereo unspecified),outcome,[1],inactive
same,outcome,[2],inactive
same,outcome,[3],inactive
CC(C)(CO)[C@@H](O)C(=O)NCCC(=O)O,outcome,[1],inactive
same,outcome,[2],inactive
O=[N+]([O-])c1cccc(Cl)c1,outcome,[1],inactive
same,outcome,[2],inactive
same,outcome,[3],inactive
Cc1occc(=O)c1OC(=O)C(C)C,outcome,[1],inactive
same,outcome,[2],inactive
same,outcome,[3],inactive
CC[N+](C)(CC)CC,outcome,[1],inactive
same,outcome,[2],inactive
CC(=O)O[C@H]1C[C@@H]2CC[C@@]1(C)C2(C)C,outcome,[1],inactive
same,outcome,[2],inactive
CCCCCCCC(=O)OCCCCCC,outcome,[1],inactive
same,outcome,[2],inactive
same,outcome,[3],inactive
C1CCCCC1,outcome,[4],inactive
CCCC(=O)OC(C)(C)Cc1ccccc1,outcome,[4],inactive
same,outcome,[2],inactive
same,outcome,[3],inactive
CCc1ncc(C)[nH]1,outcome,[4],inactive
CCCC(C)C(O)CC (stereo unspecified),outcome,[1],inactive
same,outcome,[3],inactive
CSCCC=O,outcome,[4],inactive
Oc1c(Cl)cc(Cl)c(Cl)c1Cc1c(O)c(Cl)cc(Cl)c1Cl,AC50,[4],9.14 µM (active) and 38.7 µM (active)
same,outcome,[4],inactive
same,AC50,[3],39.9 µM (active) and 568 nM (active)
same,outcome,[3],inactive
COC(C)(C)CCO,outcome,[4],inactive
same,outcome,[2],inactive
CCC1(C)NC(=O)NC1=O (stereo unspecified),outcome,[4],inactive
same,outcome,[2],inactive
same,outcome,[3],inactive
CCCC(=O)C(CC)Sc1ccoc1C (stereo unspecified),outcome,[1],inactive
same,outcome,[3],inactive
CCCC(=O)c1ccccc1,outcome,[4],inactive
same,outcome,[2],inactive
same,outcome,[3],inactive
CC1(C)O[C@@H]2[C@@H](CO[C@@]3(COS(N)(=O)=O)OC(C)(C)O[C@@H]23)O1,outcome,[4],inactive
same,outcome,[2],inactive
CCCC[P+](CCCC)(CCCC)CCCC,outcome,[4],inactive
same,outcome,[2],inactive
same,outcome,[3],inactive
Nc1c(Cl)cc(Cl)cc1[N+](=O)[O-],outcome,[4],inactive
COC(C)(C)CCCC(C)CC=O (stereo unspecified),outcome,[4],inactive
same,outcome,[2],inactive
CN1CCOCC1,outcome,[4],inactive
same,outcome,[2],inactive
C#CC(C)N(C)C(=O)Nc1ccc(Cl)cc1 (stereo unspecified),outcome,[4],inactive
same,outcome,[2],inactive
CCOc1ccccc1O,outcome,[4],inactive
same,outcome,[2],inactive
CCCCCCOC(=O)CCC,outcome,[4],inactive
same,outcome,[2],inactive
same,outcome,[3],inactive
Cc1ccc(-c2ccccc2)cc1,outcome,[4],inactive
same,outcome,[2],inactive
same,outcome,[3],inactive
CCOc1ccc(N=Nc2ccc(C=Cc3ccc(N=Nc4ccc(OCC)cc4)cc3S(=O)(=O)O)c(S(=O)(=O)O)c2)cc1,outcome,[1],inactive
same,outcome,[3],inactive
Cc1ncc[nH]1,outcome,[4],inactive
same,outcome,[2],inactive
Nc1ccccc1[N+](=O)[O-],outcome,[4],inactive
same,outcome,[2],inactive
CC(C)CC(C)CC(O)CC(C)C (stereo unspecified),outcome,[1],inactive
same,outcome,[3],inactive
Cc1ccc2c(c1)C(=O)OC2=O,outcome,[4],inactive
same,outcome,[2],inactive
COC(CC(C)CCCC(C)(C)O)OC (stereo unspecified),outcome,[4],inactive
O=C(CC(=O)c1ccccc1)c1ccccc1,outcome,[4],inactive
same,outcome,[2],inactive
CCC(Cl)C(Cl)C(Cl)CC(Cl)C(Cl)C(C)Cl (stereo unspecified),outcome,[4],inactive
same,outcome,[2],inactive
same,outcome,[3],inactive
CC(C=O)Cc1ccc(C(C)(C)C)cc1 (stereo unspecified),outcome,[1],inactive
same,outcome,[2],inactive
same,outcome,[3],inactive
CCCN(CCC)S(=O)(=O)c1ccc(C(=O)O)cc1,outcome,[4],inactive
same,outcome,[2],inactive
CCCCCCCCC=CCCCCCCCC1=NCCN1CCO,AC50,[4],46.1 µM (active)
same,outcome,[2],inactive
same,AC50,[3],77.4 µM (active)
NCC1CCCC(CN)C1 (stereo unspecified),outcome,[4],inactive
same,outcome,[2],inactive
C=CC(=O)OCCC#N,outcome,[1],inactive
same,outcome,[3],inactive
CCCCCCOC(=O)C(C)C,outcome,[4],inactive
same,outcome,[2],inactive
CCc1cc(C(C)(C)C)c(O)c(C(C)(C)C)c1,outcome,[4],inactive
same,outcome,[2],inactive
same,outcome,[3],inactive
OCC(O)c1ccccc1 (stereo unspecified),outcome,[1],inactive
same,outcome,[3],inactive
COCCOCCOCCO,outcome,[4],inactive
same,outcome,[2],inactive
same,outcome,[3],inactive
CCCSc1ccc2nc(NC(=O)OC)[nH]c2c1,outcome,[4],inactive
same,AC50,[2],336 nM (active) and 247 nM (active)
Cc1ccc(S(N)(=O)=O)cc1,outcome,[1],inactive
same,outcome,[2],inactive
same,outcome,[3],inactive
CN1C(=O)c2ccccc2C1=O,outcome,[4],inactive
same,outcome,[2],inactive
Cc1ccc(N)c(S(=O)(=O)O)c1,outcome,[4],inactive
same,outcome,[3],inactive
Nc1ccc(N)c2c1C(=O)c1ccccc1C2=O,outcome,[4],inactive
same,AC50,[2],7.9 µM (active)
same,outcome,[3],inactive
O=C(O)COCC(=O)O,outcome,[2],inactive
CCCCCCCCCCCCCCCC(=O)OC/C=C(C)/C=C/C=C(C)/C=C/C1=C(C)CCCC1(C)C,outcome,[4],inactive
same,outcome,[3],inactive
CC(=O)C1(C)CC2=C(CCCC2(C)C)CC1C (stereo unspecified),outcome,[4],inactive
same,outcome,[2],inactive
same,outcome,[3],inactive
N#Cc1cscn1,outcome,[2],inactive
same,outcome,[3],inactive
CCc1ccc(O)c(OC)c1,outcome,[3],inactive
CCc1ccc(O)cc1,outcome,[4],inactive
same,outcome,[2],inactive
same,outcome,[3],inactive
CC/C=C\CCOC(=O)CC,outcome,[3],inactive
FC(F)(F)COCC(F)(F)F,outcome,[3],inactive
Cc1cc(CCC(=O)OCCOCCOCCOC(=O)CCc2cc(C)c(O)c(C(C)(C)C)c2)cc(C(C)(C)C)c1O,outcome,[2],inactive
same,outcome,[3],inactive
COc1ccc(N)c([N+](=O)[O-])c1,outcome,[3],inactive
C1=CC2C3C=CC(C3)C2C1 (stereo unspecified),outcome,[4],inactive
same,outcome,[2],inactive
same,outcome,[3],inactive
C=C(C)C(=O)OCCOCCOCCOCCOC(=O)C(=C)C,outcome,[4],inactive
same,outcome,[2],inactive
same,outcome,[3],inactive
COC(=O)c1cccnc1,outcome,[4],inactive
same,outcome,[3],inactive
CN(C)C(=S)SC(=S)N(C)C,outcome,[4],inactive
same,outcome,[2],inactive
same,outcome,[3],inactive
COc1ccc(N=Nc2cc(C)c(N=Nc3ccc(S(=O)(=O)O)cc3)cc2OC)cc1,outcome,[4],inactive
same,outcome,[3],inactive
CCCOC(=O)c1c(Cl)c(Cl)c(Cl)c(Cl)c1C(=O)OCCC,outcome,[2],inactive
CC(C)CCCCCCCCCCCCCCC(=O)O,outcome,[2],inactive
same,outcome,[3],inactive
CC(C)C[C@H](NC(=O)OCC1c2ccccc2-c2ccccc21)C(=O)O,outcome,[2],inactive
O=C(O)CCCCCCCCCCCC(=O)O,outcome,[4],inactive
same,outcome,[2],inactive
same,outcome,[3],inactive
CCCCC1(COC(=O)CCC(=O)O)C(=O)N(c2ccccc2)N(c2ccccc2)C1=O,outcome,[4],inactive
same,outcome,[2],inactive
same,outcome,[3],inactive
NC1CCCCC1N (stereo unspecified),outcome,[4],inactive
same,outcome,[3],inactive
C[Si](C)(C)O[Si](C)(C)C,outcome,[2],inactive
same,outcome,[3],inactive
O=C(Nc1ccc2c(c1)Cc1ccccc1-2)C(F)(F)F,outcome,[4],inactive
same,outcome,[2],inactive
same,outcome,[3],inactive
CCCCOC(=O)CCCCCCCC(=O)OCCCC,outcome,[2],inactive
CCC(C)S (stereo unspecified),outcome,[4],inactive
same,outcome,[3],inactive
Nc1ccn([C@H]2CS[C@@H](CO)O2)c(=O)n1,outcome,[2],inactive
C=C(C)C(=O)OCCOC1CC2CC1C1C=CCC21 (stereo unspecified),outcome,[2],inactive
same,outcome,[3],inactive
c1ccc2[nH]cnc2c1,outcome,[4],inactive
same,outcome,[2],inactive
same,outcome,[3],inactive
C=Cc1ccc(C)cc1,outcome,[4],inactive
same,outcome,[2],inactive
same,outcome,[3],inactive
COc1ccccc1N=Nc1c(S(=O)(=O)O)cc2cc(S(=O)(=O)O)cc(NC(C)=O)c2c1O,outcome,[3],inactive
CCCCC(CC)(CO)CO,outcome,[2],inactive
same,outcome,[3],inactive
OCCc1ccccc1,outcome,[4],inactive
same,outcome,[2],inactive
same,outcome,[3],inactive
CSc1c(Cl)c(Cl)c(Cl)c(Cl)c1Cl,outcome,[4],inactive
same,outcome,[2],inactive
same,AC50,[3],45.9 µM (active)
c1ccc2cc(Nc3ccc(Nc4ccc5ccccc5c4)cc3)ccc2c1,outcome,[2],inactive
same,outcome,[3],inactive
c1ccc(Oc2ccccc2)cc1,outcome,[2],inactive
same,outcome,[3],inactive
CC(C)c1ccccc1O,outcome,[2],inactive
same,outcome,[3],inactive
COC(=O)Nc1ccc(Cl)c(Cl)c1,outcome,[4],inactive
same,outcome,[2],inactive
same,outcome,[3],inactive

# — PubChem BioAssay (EPA / NIEHS)
